The results in this text go back to PubChem BioAssay (NCI).

Assay [1] in a line: NCI Yeast Anticancer Drug Screen. Data for the rad50 strain (AID 155).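 Also: 0% = growth of vehicle-only cultures of the same strain.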 The note with it: S. cerevisiae rad50 strain growth inhibition, stronger effect = higher value. The method in brief: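 Compounds were tested on a yeast strain with an engineered DNA damage repair alteration; the reported value is growth inhibition normalised to vehicle treatment.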
Assay [2] in a line: NCI Yeast Anticancer Drug Screen. Data for the mec2-1 strain (AID 157). The note with it: S. cerevisiae mec2-1 strain, stronger effect = higher value. The procedure, abridged: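 Mutant yeast (mec2-1) grown with compound; growth inhibition relative to vehicle control reported.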
The nature of assay [3]: NCI Yeast Anticancer Drug Screen. Data for the sgs1 mgt1 strain (AID 161).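 Also: 0% = growth of cultures given vehicle only.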 The note with it: S. cerevisiae sgs1 mgt1 strain, stronger effect = higher value. The procedure, abridged: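 Percent growth inhibition was derived by comparing compound-exposed mutant yeast with vehicle-exposed cultures. The strain carries alterations in DNA damage repair.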
Assay [4] is described as follows: NCI Yeast Anticancer Drug Screen. Data for the cln2 rad14 strain (AID 165).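 Also: 0% = growth equal to vehicle treated cultures.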 The settings on record: S. cerevisiae cln2 rad14 strain, stronger effect = higher value. The procedure, abridged: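 Readout is yeast growth inhibition versus vehicle-treated controls, using a strain with cln2 and rad14 alterations exposed to compound.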
Assay [5] can be described thus: NCI Yeast Anticancer Drug Screen. Data for the bub3 strain (AID 167). The settings on record: S. cerevisiae bub3 mutant strain, stronger effect = higher value. The method in brief:
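Growth of a checkpoint-deficient yeast mutant is measured after compound exposure. Values represent inhibition relative to vehicle.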

Assay [6] in a line: NCI Yeast Anticancer Drug Screen. Data for the mlh1 rad18 strain (AID 175). The settings on record: S. cerevisiae mlh1 rad18 strain growth inhibition, stronger effect = higher value. The method in brief: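 Genetically defined yeast (DNA repair-deficient) exposed to compounds; growth inhibition determined relative to vehicle.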
The mark [7] stands for this setting: at 5.0 µM (retest, dose inferred, filed as 0.5).
The mark [8] stands for this setting: at 50.0 µM (retest, dose inferred, filed as 5.0).

This is part of a sample that, as a whole, favours compounds with a hit. Of some 79,000 tested, about 15% had one in any assay. A number with no mark means an inactive call. The source made the active and inactive calls. Rule as the data show it: active = growth inhibition above about 70%; inactive = the rest.

On to `CCC(C)(C[NH-])C[NH-].[Cl][Pt+2][Cl]`, for which the growth inhibition is 13% in assay [1] (setting [7]); 27% in assay [1] (setting [8]); 28% in assay [1] (at 50.0 µM); 19% in assay [2] (setting [7]); 28% in assay [2] (setting [8]); 45.9% in assay [2] (at 50.0 µM). Also, the growth inhibition was 18% in assay [3] (setting [7]); 28% in assay [3] (setting [8]); 3.9% in assay [3] (at 50.0 µM); 26% in assay [4] (setting [7]); 34% in assay [4] (setting [8]); 10.4% in assay [4] (at 50.0 µM). The growth inhibition in assay [5] (setting [7]) is 11%; in assay [5] (setting [8]) it was 28%; in assay [5] (at 50.0 µM), -14.7%; in assay [6] (setting [7]) it was 25%; in assay [6] (setting [8]) it was 42%; in assay [6] (at 50.0 µM), -17.6%.
Take `COc1cc(O)c2c(=O)c3cccc(C)c3[nH]c2c1`: the growth inhibition in assay [1] (setting [7]) is 8%; in assay [1] (setting [8]), 73% (active); in assay [1] (at 50.0 µM), 2.6%; in assay [2] (setting [7]) it was -17%; in assay [2] (setting [8]), 28%; in assay [2] (at 50.0 µM), 54.9%. Besides, the growth inhibition was 3% in assay [3] (setting [7]); 41% in assay [3] (setting [8]); 46.1% in assay [3] (at 50.0 µM); 14% in assay [4] (setting [7]); 37% in assay [4] (setting [8]); 49.4% in assay [4] (at 50.0 µM). The growth inhibition in assay [5] (setting [7]) was 2%; in assay [5] (setting [8]), 54%; in assay [5] (at 50.0 µM) it was 62.6%; in assay [6] (setting [7]), 2%; in assay [6] (setting [8]), 54%; in assay [6] (at 50.0 µM), 70% (active).
With `CC(C)(C)SC(=O)C1(C)OC1c1ccc([N+](=O)[O-])cc1` (configuration not stated), the growth inhibition was -6% in assay [1] (setting [7]); 45% in assay [1] (setting [8]); 53% in assay [1] (at 50.0 µM); -4% in assay [2] (setting [7]); -3% in assay [2] (setting [8]); 67.8% in assay [2] (at 50.0 µM). Also, the growth inhibition in assay [3] (setting [7]) was -5%; in assay [3] (setting [8]) it was 51%; in assay [3] (at 50.0 µM) it was 62.3%; in assay [4] (setting [7]), 5%; in assay [4] (setting [8]), -2%; in assay [4] (at 50.0 µM) it was -20.8%. Further, the growth inhibition was 0% in assay [5] (setting [7]); 13% in assay [5] (setting [8]); 29.8% in assay [5] (at 50.0 µM); -5% in assay [6] (setting [7]); 49% in assay [6] (setting [8]); 79.8% (active) in assay [6] (at 50.0 µM).
As for `CCOC(=O)C(=Cn1c(=S)[nH]c2ccc([N+](=O)[O-])cc21)C(=O)OCC`, the growth inhibition is 33% in assay [1] (setting [7]); 53% in assay [1] (setting [8]); -36.2% in assay [1] (at 50.0 µM); 17% in assay [2] (setting [7]); 22% in assay [2] (setting [8]); -35.2% in assay [2] (at 50.0 µM). The growth inhibition was 33% in assay [3] (setting [7]); 41% in assay [3] (setting [8]); 0.75% in assay [3] (at 50.0 µM); 20% in assay [4] (setting [7]); 25% in assay [4] (setting [8]); 13.9% in assay [4] (at 50.0 µM). Also, the growth inhibition in assay [5] (setting [7]) was 26%; in assay [5] (setting [8]) it was 29%; in assay [5] (at 50.0 µM) it was -37.2%; in assay [6] (setting [7]) it was 33%; in assay [6] (setting [8]), 46%; in assay [6] (at 50.0 µM), -40.2%.
For the compound `CCOC(=O)C1CCN(Cc2ccccc2)CC1=O` (configuration not stated), the growth inhibition in assay [1] (setting [7]) was 61%; in assay [1] (setting [8]), 89% (active); in assay [1] (at 50.0 µM), 90% (active); in assay [2] (setting [7]), 61%; in assay [2] (setting [8]) it was 92% (active); in assay [2] (at 50.0 µM) it was 91.3% (active). In addition, the growth inhibition in assay [3] (setting [7]) was 68%; in assay [3] (setting [8]), 99% (active); in assay [3] (at 50.0 µM), 92.4% (active); in assay [4] (setting [7]), 49%; in assay [4] (setting [8]), 100% (active); in assay [4] (at 50.0 µM), 90.2% (active). In addition, the growth inhibition in assay [5] (setting [7]) was 81% (active); in assay [5] (setting [8]) it was 98% (active); in assay [5] (at 50.0 µM) it was 90.7% (active); in assay [6] (setting [7]) it was 49%; in assay [6] (setting [8]), 87% (active); in assay [6] (at 50.0 µM), 90.8% (active).
With `COc1ccc(Oc2c(OC)cc(NCCCCCNC(C)C)c3ncccc23)cc1`, the growth inhibition in assay [1] (setting [7]) is 26%; in assay [1] (setting [8]), 72% (active); in assay [1] (at 50.0 µM) it was 91.9% (active); in assay [2] (setting [7]) it was 13%; in assay [2] (setting [8]) it was 52%; in assay [2] (at 50.0 µM), 67.9%. The growth inhibition is 37% in assay [3] (setting [7]); 85% (active) in assay [3] (setting [8]); 93.7% (active) in assay [3] (at 50.0 µM); 19% in assay [4] (setting [7]); 48% in assay [4] (setting [8]); 57.8% in assay [4] (at 50.0 µM). For the same compound, the growth inhibition in assay [5] (setting [7]) is 29%; in assay [5] (setting [8]), 69%; in assay [5] (at 50.0 µM), 81% (active); in assay [6] (setting [7]) it was 19%; in assay [6] (setting [8]), 52%; in assay [6] (at 50.0 µM) it was 89.8% (active).
Turning to `O=S(=O)(O)CC[S][Sn]([S]CCS(=O)(=O)O)([c]1ccccc1)[c]1ccccc1` (tested in a mixture with another compound), the growth inhibition is 84% (active) in assay [1] (setting [7]); 98% (active) in assay [1] (setting [8]); 71.9% (active) in assay [1] (at 50.0 µM); 48% in assay [2] (setting [7]); 98% (active) in assay [2] (setting [8]); 83.2% (active) in assay [2] (at 50.0 µM). The growth inhibition in assay [3] (setting [7]) was 92% (active); in assay [3] (setting [8]) it was 97% (active); in assay [3] (at 50.0 µM) it was 88.6% (active); in assay [4] (setting [7]), 28%; in assay [4] (setting [8]) it was 94% (active); in assay [4] (at 50.0 µM), 79.8% (active). The growth inhibition in assay [5] (setting [7]) is 59%; in assay [5] (setting [8]) it was 97% (active); in assay [5] (at 50.0 µM), 86.2% (active); in assay [6] (setting [7]), 94% (active); in assay [6] (setting [8]), 96% (active); in assay [6] (at 50.0 µM) it was 90.7% (active).
As for `CCCCCCCCCCNC(=O)C[n+]1cccc(C(=O)Nc2ccccc2)c1`, the growth inhibition was 4% in assay [1] (setting [7]); 99% (active) in assay [1] (setting [8]); 99.7% (active) in assay [1] (at 50.0 µM); 10% in assay [2] (setting [7]); 100% (active) in assay [2] (setting [8]); 99.8% (active) in assay [2] (at 50.0 µM). Besides, the growth inhibition in assay [3] (setting [7]) was -13%; in assay [3] (setting [8]), 100% (active); in assay [3] (at 50.0 µM), 99.9% (active); in assay [4] (setting [7]), 3%; in assay [4] (setting [8]) it was 99% (active); in assay [4] (at 50.0 µM), 99.2% (active). Moreover, the growth inhibition was -1% in assay [5] (setting [7]); 99% (active) in assay [5] (setting [8]); 99.6% (active) in assay [5] (at 50.0 µM); 28% in assay [6] (setting [7]); 100% (active) in assay [6] (setting [8]); 99.8% (active) in assay [6] (at 50.0 µM).
On to `Fc1ccc2c(c1)Nc1cc(F)cc(F)c1S2`, for which the growth inhibition in assay [1] (setting [7]) is -4%; in assay [1] (setting [8]) it was 54%; in assay [1] (at 50.0 µM), 2.7%; in assay [2] (setting [7]), -5%; in assay [2] (setting [8]), 12%; in assay [2] (at 50.0 µM), -2%. Further, the growth inhibition in assay [3] (setting [7]) was -4%; in assay [3] (setting [8]) it was 36%; in assay [3] (at 50.0 µM), 65.7%; in assay [4] (setting [7]) it was 0%; in assay [4] (setting [8]) it was 1%; in assay [4] (at 50.0 µM), 2.75%. In addition, the growth inhibition is -3% in assay [5] (setting [7]); 5% in assay [5] (setting [8]); 40.8% in assay [5] (at 50.0 µM); -6% in assay [6] (setting [7]); 48% in assay [6] (setting [8]); 21.5% in assay [6] (at 50.0 µM).
